ChEMBL document CHEMBL4513216, “Probing the Open Global Health Chemical Diversity Library for Multistage-Active Starting Points for Next-Generation Antimalarials” (ACS Infect Dis, 2020)
The campaign covered roughly 68,000 compounds. About 2,700 (4%) showed an effect of 50% or more. The list comes from a sample in which strong results are over-represented; it also holds similar structures and randomly drawn compounds.

These compounds were tested on Plasmodium berghei (assay: Screen against P. berghei liver stage (PbLuc), transformed with Luciferase, at 2uM). Details: tested at 2 uM.
Format: functional, HepG2

SMILES | INHIBITION
CCn1nc(C)c(NC(=O)CN2CC[C@H](CO)[C@@H](O)C2)c1C | 7.29%
CCc1cnc(CN(C(C)=O)C2CCN(CCc3ccccc3)C2)o1 (centres undefined) | 51.94%
O=C(O)c1ccccc1C1CCN(C2CCN(c3ccccc3)CC2)C1 (centres undefined) | 38.67%
Cc1n[nH]c(CN2CCN(c3ncnc4scc(C)c34)CC2)c1Cl | 74.18%
COCC(C)(O)CNC(=O)c1cc(-c2cc(OC)ccc2OC)nn1C (centres undefined) | 10.91%
c1ccc(-c2nnc(N3CCCC4(CCOC4)C3)s2)cc1 (centres undefined) | -21.39%
COc1ccc(OC)c(C2CCN(C(=O)C3CCOCC3)C2)c1 (centres undefined) | 48.21%
CCN(CC)c1ncc(Cl)c(C(=O)NC2CCc3nccn3C2)n1 (centres undefined) | 59.56%
Cc1nc(C2CCN(C(=O)c3cscn3)CC2)c2sccn12 | 45.5%
CCc1nc(CN2CCCC2c2c(C)nn(C)c2OC)no1 (centres undefined) | 23.94%
CCNC(=O)[C@@H]1CCCN1[C@@H](C(=O)NC)c1ccccc1 | -11.34%
NC(=O)CN1CCC(C(=O)NCCc2nc(-c3ccccc3)cs2)CC1 | -13.72%
Cc1ncccc1NC(=O)[C@H]1C[C@@H]2CCN(Cc3ccsc3)C[C@H]2O1 | -30.39%
O=c1c2cnc(N3CCCCC3)nc2ccn1Cc1ccco1 | -77.67%
Cc1cc(C(=O)N2C[C@@H]3C(CN(C)CCc4ccccn4)[C@@H]3C2)c(C)o1 (some centres undefined) | 33.7%
O=C(NCc1cc[nH]n1)N1CCN(c2ccccc2Cl)CC1 | -56.99%
COC(=O)C(c1cc(F)ccc1F)N(C)C(=O)c1cnccn1 (centres undefined) | -27.5%
CC(C)CNC(=O)c1ccc(NC(=O)NC(C)c2ccccn2)cc1 (centres undefined) | -17.17%
Cc1nn(C)c(N2CCOCC2)c1CNCc1ccc2c(c1)OCO2 | 18.01%
CCc1ccc(CN2CCc3[nH]nc(C(=O)N4CCNC(=O)C4)c3C2)o1 | -15.83%
O=C1NC[C@@]2(C(=O)O)CN(Cc3cccc(OC4CCCC4)c3)C[C@@H]12 | 62%
Cc1nn(C)c(C)c1CN(C)C(C(=O)O)c1ccc(F)cc1F (centres undefined) | 13.99%
CNC(=O)c1ccnc(CC2COc3c(cccc3OC)C2)c1 (centres undefined) | -12.13%
Cc1ccc(C(=O)N2CCN(C(=O)C(C)n3ccnc3)CC2)cc1F (centres undefined) | 38.65%
CN(CCn1cccn1)S(=O)(=O)c1cccc(Cl)c1C#N | -26.2%
Cc1nc(C)c(C(=O)N2CCCc3c(F)ccc(F)c32)o1 | 44.71%

SMILES | INHIBITION
O=C(NS(=O)(=O)c1cc(Cl)ccc1Cl)c1cccc2c1OCCO2 | -55.23%
CN(CC(=O)Nc1ccncc1)C1CCCN(c2cccnn2)C1 (centres undefined) | 7.13%
O=C(c1ccccn1)N1C[C@H]2CC[C@@H](C1)N(C(=O)CCc1cccs1)C2 | -89.49%
CN1CCCC1CCn1ccnc1-c1nc(-c2ccccc2)no1 (centres undefined) | 17.37%
CN(C)C(=O)c1cccc(C[S+]([O-])CC(=O)NC2CCCC2)c1 (centres undefined) | -13.12%
Cc1ccsc1C(=O)NC1CCN(c2cnn(C)c2)C1=O (centres undefined) | 20.14%
CC(C)N1CCC(CNCc2c[nH]nc2C(C)(C)C)C1 (centres undefined) | 66.97%
CC(C)c1nc(CN2CCOC(Cn3cncn3)C2)cs1 (centres undefined) | 11.2%
Cc1ccoc1C1=NNC(=CN2CCn3c(C)nnc3C2)O1 | -9.22%
COc1cccc(CN(C)Cc2[nH]c3ccccc3c2C)c1O | 33.32%
CCn1ncc2c1CCCC2NCc1ccc(OC)c(C)c1 (centres undefined) | 27.55%
O=C(c1cc(C2CC2)[nH]n1)N1CCN(Cc2ccsc2)CC1 | 44.43%
COc1ccccc1[C@@H]1CN(Cc2c(C)noc2C)C[C@H]1C(=O)O | 68.39%
CC(C)CN(CC(O)c1ccc(F)cc1)C(=O)c1cnsn1 (centres undefined) | -36.72%
CC(C)c1nnc(CN(C)Cc2ccccc2-c2ccccc2)o1 | 20.63%
COc1ccc(C)cc1CN(Cc1ncc(C)o1)C1CCN(C)C1 (centres undefined) | -5.79%
Oc1cc(-c2cccs2)nc(C2CCCN(CC3=CCCOC3)C2)n1 (centres undefined) | 51.88%
CNC(=O)c1ccc(C(=O)N2CCCCC2Cn2cc(C)cn2)cn1 (centres undefined) | 61.96%
Cn1cccc1C(=O)N1CCc2ncnc(C3CC3)c2CC1 | 11.72%
Cc1ccc(S(=O)(=O)N2CC[C@@H]3C[C@H](NC(=O)c4ccncc4)[C@@H]32)cc1 | 20.51%
CC(OCC1CC1)C(=O)N1CCCN(Cc2cnn(C)c2)CC1 (centres undefined) | 47.12%
CN(C)CCN1CCCC12CCN(Cc1nccn1C)CC2 | 37.75%
O=C(Cn1cnc(NC(=O)CC2CCCC2)n1)NCc1ccccc1 | 67.59%
COCc1c(C(=O)N2CCCC(C(=O)c3ccccc3)C2)noc1C (centres undefined) | 10.1%
CC(=O)N1CCN(C(=O)Nc2ccccc2)CC2(CC(=O)N(C)C2)C1 (centres undefined) | 7.88%
COc1cccc(CN2CCCC2c2ccc[nH]2)c1 (centres undefined) | 68.02%

SMILES | INHIBITION
COCC1CN(Cc2ccc(C)o2)Cc2cnn(CC3CCOCC3)c21 (centres undefined) | -24.39%
NC(=O)c1cc(-n2cc(-c3cccc(C(=O)O)c3)cn2)cs1 | 29.13%
CNc1[nH]nc(N)c1C(=O)Nc1ccccc1 | 0.86%
CC(C)(C)c1nnc(CN2CCCC(Cn3cncn3)C2)o1 (centres undefined) | 15.31%
N#Cc1cccnc1N1CCN(C(=O)CCC(=O)c2cccs2)CC1 | 53.81%
CN(C)C[C@@H]1CN(C(=O)c2cc(-c3ccccc3)n[nH]2)C[C@@H]1CO | -40.44%
Cc1cc2c(cc1Cl)C=CC1(CCN(CC(=O)N3CCCC3)CC1)O2 | -28%
CC(=O)NCc1cc2n(n1)CCN(Cc1ccccc1OC(F)(F)F)C2 | 27.52%
Cc1cccc(-c2noc(CN3CC(n4cccn4)C3)n2)c1 | -15.28%
OC1CN(Cc2ccccc2)CCN(c2ccncc2)C1 (centres undefined) | 1.42%
CCOc1c(Br)cc(C2c3c(n[nH]c3C)N=C3COC(=O)C32)cc1OC (centres undefined) | -54.78%
CN1C(=O)C2(CCNCC2)c2cc(F)ccc21 | 37.75%
Cc1[nH]/c(=N\C(=O)c2csc(NC3CCCC3)n2)sc1C | 34.93%
Cc1cc(C2CCCN2C(=O)CN2C(=O)OC(C)(C)C2=O)on1 (centres undefined) | 40.83%
Cc1cc(NCCS(C)(=O)=O)nc2ccccc12 | -0.6%
COC(=O)c1ccc(C2SC(C)=Nc3c2c(=O)[nH]n3C2CCCC2)cc1 (centres undefined) | -3.18%
Nc1ccc(C(=O)N2C[C@H]3CC[C@@H](C2)N(Cc2ccccc2)C3)cn1 | 57.85%
Cc1cnn(CC(C)NCc2ccccc2OCc2cccnc2)c1 (centres undefined) | 50.05%
Nc1ccc(C(=O)N2CCCC(C(=O)CCc3ccccc3)C2)cn1 (centres undefined) | -62.48%
Nc1cc2c(nn1)CCN(C(=O)c1csc(-c3ccco3)n1)C2 | 64.9%
Cn1cc(CN2CCOC(c3nccnc3-c3cccc(F)c3)C2)cn1 (centres undefined) | 11.74%
Cc1nn(Cn2ccc(C(=O)N3CCCCCC3)n2)c(C)c1Cl | 7.68%
Nc1nc(CN2CCCCC2Cn2cncn2)nc2ccccc12 (centres undefined) | -42.37%
COc1cc(N2CCOC(c3ccc(F)cc3)C2)ncn1 (centres undefined) | 19.27%
CCSc1nc(N)c(NC(=O)c2ccc(C)cc2)c(=O)[nH]1 | 7.1%
CCOc1cc(C(=O)NS(=O)(=O)c2cccc(C#N)c2)ccc1OC | 64.16%

SMILES | INHIBITION
CC(C)NC(=O)c1cc(-c2ccc(S(C)(=O)=O)cc2)c2cnn(C)c2n1 | 10.93%
CC(c1ccc(F)c(F)c1)N1CCN(Cc2nccn2C)CC1 (centres undefined) | 62.13%
Cn1cnnc1C1CCN(c2nc3ccccc3o2)CC1 | 53.81%
COCCNc1nc2c(c(N3CCn4nc(C)cc4C3)n1)CCNCC2 | 51.19%
CCCn1ncc(C2CC(=O)NCc3nc4cc(C)ccn4c32)c1C (centres undefined) | 48.21%
COC(=O)c1cccc2nc([C@H]3CCN(Cc4ccccc4F)C3)oc12 | 52.36%
CC(=O)c1ccc(-c2cnn(CC(=O)Nc3ccnn3C)c2)nc1 | 59.56%
O=C(CN1CCCc2sccc2C1=O)NC1CCc2nccn2C1 (centres undefined) | -4.89%
Cn1nccc1C(=O)N1CCN(C(=O)C2CC2)[C@@H]2CS(=O)(=O)C[C@@H]21 | 17.73%
Cc1cc(C)c2c(OCC(=O)N(C)CC(=O)NC(C)C)nn(C)c2n1 | 44.95%
O=C(NCc1ccccc1)N1CCC2(CC(=O)N(c3ccsc3)C2)C1 (centres undefined) | 18.86%
CN(C)C[C@@H]1CN(C2CCN(c3ccc(Cl)cc3)CC2)C[C@@H]1CO | 63.46%
COc1ccc2cc(CN(C)CCN3CCCCC3=O)c(=O)[nH]c2c1 | 38.12%
Cc1ccc(C)c(CS(=O)(=O)CC(=O)NCCCOC(C)C)c1 | 22.1%
CC(C)c1nnc2n1CC(CNC/C=C/c1ccccc1)CC2 (centres undefined) | 4.8%
Nc1nccc(NCc2cc3n(n2)CCCN(C(=O)C2CCC2)C3)n1 | 4.47%
CCc1ccc(CN(C)C(=O)c2cnc3c(c2)nc(N)n3CC)nc1 | 17.5%
Cc1cc(-c2cnn(CCNC(=O)C3CC3)c2C2CC2)on1 | -39.92%
CSCC(C)(O)CNc1cccc(F)c1C#N (centres undefined) | 52.6%
O=C(Cc1ccc2c(c1)OCC2)Nc1nc[nH]n1 | 8.14%
CCn1nc(C)cc1C(=O)N1CCC(Nc2ccc(C)nn2)CC1 | -7.05%
Cc1cc(=O)n2ncnc2n1CC(O)c1cc(F)ccc1F (centres undefined) | 6.97%
O=C(NCC1CC1)c1n[nH]c2c1CNCC2 | 5.69%
Cc1occc1C(=O)N1CCC2(CCCN(Cc3nccs3)C2)C1 (centres undefined) | 50.61%
OC1(CN2CCc3nnc(Cc4cccnc4)n3CC2)CCCNC1 (centres undefined) | 34.71%
Cc1noc(CNc2ccc(C(=O)N3CCCC(C)C3)cc2C)n1 (centres undefined) | 31.57%
